# Most compounds without a hit are left out; they make up all but 1.2% or so of the library.
# Mm-Cpn inhibitor: blocks the Methanococcus maripaludis chaperonin Mm-Cpn; purified Mm-Cpn ATPase, ADP Transcreener TR-FRET; Potency, µM (top dose mostly 76.9 µM), for inactives: at the top dose activity, negative = inhibition, hits mostly inhibitors; 0.031% of 330,000 active; AID 504842; further: potency means the concentration at half of the fitted maximal effect; on the % scale 0 is the no-effect control and ±100 the full control effect; nearly all actives have a fitted effect of over 80% in size
#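 Eu-cryptate anti-ADP/ADP-d2 competition gives a ratio inversely related to ADP. Enzyme at 25 nM was pre-exposed to compound for 10 min, then given 10 uM ATP for 30 min, 37°C throughout.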
# CCT chaperon mod: cytosolic chaperonin activity modulation | purified chaperonin ATPase assay, HTRF ADP detection, 30 min | activity change, % (test concentration not listed), hits read low | 0.3% of 360,000 active; in the data active means activity change below about -30%; further: on the % scale 0 is the no-effect control and ±100 the full control effect
#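 Nucleotide hydrolysis assay: TRiC at 20–40 nM final (set by batch activity) with 10 uM ATP, 30 min at 37 °C, in presence of 76 uM compound. Detection by competitive ADP HTRF, 30 min ambient.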
# RXFP1 antag: RXFP1 (human) relaxin receptor antagonism | Q9HBX9 | HEK293-RXFP1, relaxin-stimulated cAMP HTRF, 30 min; stronger effect = lower value | activity change, negative = inhibition, % at 57.5 µM | 0.59% of 350,000 active;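 active means activity change of -60% or lower, but not beyond a set lower limit; inconclusive means change between -60% and -40%, or beyond the set limit; inactive means change above -40%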; further: on the % scale 0 is the no-effect control and ±100 the full control effect
# Target sequence (Q9HBX9 whole entry, looked up): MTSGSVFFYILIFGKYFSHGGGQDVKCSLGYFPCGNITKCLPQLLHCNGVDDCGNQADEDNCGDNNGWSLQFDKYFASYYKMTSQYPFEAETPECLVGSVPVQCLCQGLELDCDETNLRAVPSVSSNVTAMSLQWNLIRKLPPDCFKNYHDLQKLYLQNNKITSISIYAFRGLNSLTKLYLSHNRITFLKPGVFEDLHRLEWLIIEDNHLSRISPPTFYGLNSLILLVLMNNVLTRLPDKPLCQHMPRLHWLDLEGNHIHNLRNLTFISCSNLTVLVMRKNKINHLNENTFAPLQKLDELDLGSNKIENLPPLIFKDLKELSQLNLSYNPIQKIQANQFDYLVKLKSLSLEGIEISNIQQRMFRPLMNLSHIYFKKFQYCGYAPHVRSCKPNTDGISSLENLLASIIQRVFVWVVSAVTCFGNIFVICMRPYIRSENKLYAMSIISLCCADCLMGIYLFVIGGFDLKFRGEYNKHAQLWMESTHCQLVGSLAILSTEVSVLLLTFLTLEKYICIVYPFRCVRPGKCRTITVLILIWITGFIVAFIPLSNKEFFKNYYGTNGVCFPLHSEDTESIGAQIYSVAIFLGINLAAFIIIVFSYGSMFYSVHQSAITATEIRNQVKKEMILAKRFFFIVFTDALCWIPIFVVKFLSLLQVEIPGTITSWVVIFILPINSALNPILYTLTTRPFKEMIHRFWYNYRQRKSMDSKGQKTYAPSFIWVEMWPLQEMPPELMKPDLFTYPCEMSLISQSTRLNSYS
# gsp antag: gsp mutant antagonism. gsp-mutant cells, cAMP HTRF, 30 min. Potency, µM (doses to about 76.9 µM), for the others: at the highest dose activity change, negative = inhibition, usual class: inhibitors. 0.4% of 340,000 active. AID 624288; calls by dose curve; cell line not stated here;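 further: intracellular cAMP measured with PDE inhibitor Ro 20-1724 present during compound exposure; potency means the concentration at half of the fitted maximal effect; on the % scale 0 is the no-effect control and ±100 the full control effect; nearly all actives have a fitted effect of over 65% in size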
#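 Measurement of cellular cAMP by homogeneous time-resolved fluorescence following a 30 min compound exposure at 37C. The PDE inhibitor […] was present throughout; the assay buffer was DPBS with 0.05% BSA and 0.005% Tween 20.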
# RXFP1 ag: activates the human relaxin receptor RXFP1; HEK293T-RXFP1 cAMP TR-FRET, 30 min; response scale: percent of porcine relaxin response, buffer zero; Potency, µM (doses to about 57.5 µM), for inactives: top-dose activation, most hits filed as activators; 0.3% of 370,000 active; AID 2676; further: potency means the concentration at half of the fitted maximal effect; on the % scale 0 is the no-effect control and ±100 the full control effect; nearly all actives have a fitted effect of over 60% in size
#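 HEK293T cells stably expressing RXFP1 were pretreated with the PDE4 inhibitor Ro 20174, exposed to compounds for 30 min at 37C, lysed, and cAMP was read by TR-FRET. Data normalized to buffer (basal) and 29 nM porcine relaxin (100%).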
# gsp agonist: agonists of gsp mutant (McCune-Albright syndrome); gsp mutant cells, cAMP HTRF, 30 min; Potency, µM (doses to about 76.9 µM), inactives show at the highest dose activation (cAMP increase), actives largely listed as activators; 0.13% of 340,000 active; active means well fitted activation curve with a large enough effect; inconclusive means small, poorly fitted or top-dose-only effect, or another doubt; inactive means no such curve, though single readings can be large or run the other way; cell line not stated here;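 further: phosphodiesterase inhibitor Ro 20-1724 added with compounds to block cAMP breakdown; potency means the concentration at half of the fitted maximal effect; nearly all actives have a fitted effect of over 60% in size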
#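 Cells stably selected in G418 were plated at 2000/well, grown 16-24 hr, then given compounds in DMSO with the PDE inhibitor […] (300 uM solution added) for 30 min at 37C; cAMP was read by HTRF.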
# * marks the source's active call; other numbers are inactive results; ? = inconclusive; · = not tested or not shown; [ ] = dose if it differs, or a comment. Unless noted, the call rests on the fitted dose curve; in most records, active means well fitted curve in the direction sought with a large enough effect; inconclusive means small, poorly fitted or top-dose-only effect, or another doubt; inactive means no such curve, though single readings can be large; an effect the other way counts as inactive or inconclusive.
SMILES,Mm-Cpn inhibitor,CCT chaperon mod,RXFP1 antag,gsp antag,RXFP1 ag,gsp agonist
CC(=O)c1ccc(N2CCN(c3ncnc4onc(C)c34)CC2)cc1,·,·,·,·,9%,·
Cc1ccc(-c2csc(-c3cc4c([nH]c3=O)CC(c3ccccc3)CC4=O)n2)cc1 (stereo not given),·,·,-19,·,6%,·
COc1ccc2[nH]c3c(N4CCc5ccccc5C4)ncnc3c2c1,-3%,2,?,-13%,10%,-1%[15.4 µM]
Cc1cc(C)c(/C=C/c2onc(C)c2S(=O)(=O)N2CCC(C(=O)NCCc3ccccc3)CC2)c(C)c1,·,·,-10,·,1%,·
CN(C)CCCO[C@@H]1[C@H]2OC(C)(C)O[C@H]2O[C@@H]1C(O)CO (stereo not given in full),·,·,-9,·,·,·
CC(C)C(=O)Nc1cccc(C(F)(F)F)c1,·,·,-8,·,·,·
Cc1cccc(-n2c3nc(=O)[nH]c(=O)c-3cc3c(Cl)cccc32)c1C,·,·,2,·,-3%,·
CCOc1ccccc1NS(=O)(=O)c1ccc2c(c1)CC(C)N2C(=O)C1CCC1 (stereo not given),·,·,-4,·,1%,·
Cc1cccc(N2CCN(C(=O)c3cc4ccc5cccnc5c4[nH]3)CC2C)c1 (stereo not given),·,·,-61*,·,-3%,·
O=C(O)c1cc(-c2ccc(Br)s2)nc2ccccc12,?,1,-6,-13%,2.8µM*,?
CCn1c(COc2cccc(C)c2)nnc1SCC(=O)Nc1cccc(C(=O)OC)c1,0%,-2,-5,28µM*,1%,-2%
Cc1cc(Cl)ccc1NC(=O)c1cc2ccccn2n1,·,·,-4,·,-1%,·
COc1cc2[nH]c(=O)n(CCCCCC(=O)N3CCN(c4ccc(Cl)cc4)CC3)c(=O)c2cc1OC,·,·,-10,·,-1%,·
COc1ccc(-c2csc(NC(=O)Cc3ccccc3F)n2)cc1OC,-7%,2,-6,?,0%,-18%[15.4 µM]
Cc1cc(OCC(=O)OCC(=O)NCc2cccs2)ccc1Cl,2%,-33*,-7,3%,·,-2%[15.4 µM]
CC(=O)c1cccc(NC(=O)COc2cc3oc(=O)c(CC(C)O)c(C)c3cc2Cl)c1 (stereo not given),2%,-2,-10,32µM*,0%,6%[15.4 µM]
Cc1ccc2c(c1)C(c1ccc(F)cc1)N(C(=O)C(C)C)CC(=O)N2 (stereo not given),·,·,-19,·,1%,·
Cc1ccc(CNC(=O)C(C)n2c(=O)cc(C(F)(F)F)c3c(C)nn(C)c32)cc1 (stereo not given),·,·,-6,·,-1%,·
CCOC(=O)CNC(=O)CSc1nc2c(C)cccc2cc1CC,-6%,-10,15,8%,14µM*,?
COc1cc(OC)cc(C2=NC3(CCC(C)CC3)NC2=S)c1 (stereo not given),0%,0,-108*,-11%,1%,-17%[15.4 µM]
N#Cc1c(N)nc(SCC(=O)C23CC4CC(CC(C4)C2)C3)c(C#N)c1-c1ccc(Cl)cc1,-7%,-40*,1,29%,?,?
COc1ccc(Cn2c(-c3ccc(OC)c(O)c3)nc3ccccc32)cc1O,0%,1,-72*,-25%,-1%,-5%
CC(=O)c1cccc(NC(=O)c2nc3ccccc3n(C)c2=O)c1,·,·,22,·,16µM*,·
CN(CC(=O)Nc1ccc(F)cc1)C(=O)COC(=O)Cc1c(F)cccc1Cl,0%,-5,16,3%,1%,-34%[15.4 µM]
Cc1nc(SC2CCOC2=O)c2c(C)c(C)sc2n1 (stereo not given),?,2,-8,1%,?,20µM*
SMILES,Mm-Cpn inhibitor,CCT chaperon mod,RXFP1 antag,gsp antag,RXFP1 ag,gsp agonist
CC(C)c1ccc(C2N3CC4(C)CN2CC(c2ccccc2)(C3)C4=O)cc1 (stereo not given),·,·,-11,·,-4%,·
O=C1CCCc2c(O)cccc21,·,·,-4,·,·,·
CN(C)C(=O)c1ccc(N=Nc2c(O)c3ccccc3[nH]c2=O)cc1,·,-2,-9,-23%,·,18%
CC1CCN(S(=O)(=O)c2ccc(Cl)cc2)CC1,1%,-43*,7,50µM*,0%,-2%
Cc1ccc(Cl)cc1N1CCN(C(=O)c2ccc3c(c2)CCN3S(=O)(=O)c2ccccc2)CC1,·,·,-2,·,0%,·
Cc1cc(C)c(NC(=O)CN(C)CC(=O)N(C)CC(=O)Nc2c(Cl)cccc2Cl)c(C)c1,0%,-57*,0,9%,2%,-28%
O=C1c2ccccc2-c2onc3c(N4CCN(CCO)CC4)cc(N4CCN(C(=O)c5ccco5)CC4)c1c23,-16%,1,-32,18µM*,2%,-13%[15.4 µM]
CC(C)(C)OC(=O)NCCCCCNC(=O)c1nc[nH]c1C(=O)NCc1ccc(CNC(=O)OC(C)(C)C)cc1,0%,-1,·,40µM*,·,·
CC1=C(C(=O)N(C)C)CC(CC(=O)NC(c2ccccc2)c2ccccc2)C(=O)N1Cc1ccccc1 (stereo not given),·,-48*,10,·,·,-5%
O=S(=O)(c1cccc(-c2nnco2)c1)N1CCCC1,-1%,2,-11,9%,0%,-14%
COCCCNC(=O)c1sc2nc(C)c(C(=O)Nc3ccc(Cl)cc3)c(-c3ccc(Br)cc3)c2c1N,·,·,-16,·,35µM*,·
Cc1c(Cl)cccc1NC(=O)CSc1nc(=O)n(Cc2ccco2)c2c1CCC2,·,·,·,·,0%,·
C=CCSC1=Nc2sccc2C2=NC(=O)CN12,2%,-1,-2,15%,7%,20µM*
CN1/C(=C/C(=O)c2ccc(Cl)cc2)Sc2cc3c(cc21)OCO3,-2%,0,-19,32µM*,3%,-76%
COc1cccc(CNC(=O)CN(c2ccc(C(C)C)cc2)S(=O)(=O)c2c(C)n[nH]c2C)c1,·,·,·,·,2%,·
Cc1ccc(NC(=O)C2CCN(S(=O)(=O)c3c(C)noc3/C=C/N(C)C)CC2)cc1,-5%,-3,-112*,-13%,-2%,?
Cc1cccc(N2CCN(C(=O)CCS(=O)(=O)c3ccc4c(c3)NC(=O)CO4)CC2)c1C,1%,-3,3,32µM*,-1%,-21%
O=C1COc2ccc(S(=O)(=O)N3CCN(c4ccccc4)CC3)cc2N1,2%,-3,-18,2%,3%,25%
COc1cc(C(=O)OCc2cc(=O)n3nc(C4CCCCC4)sc3n2)cc(OC)c1OC,·,·,·,·,1%,·
CC(=O)CSc1nc(-c2cccs2)c(C#N)c(=O)[nH]1,-12%,3,22,-2%,14µM*,?
O=C(O)CSc1ncnc2c1oc1ccccc12,-4%,-1,12,2%,?,2%
Cc1ccccc1OCCc1c(C)[nH]c(=S)[nH]c1=O,-5%,-3,?,26%,1%,11%[15.4 µM]
O=C(Nc1ccc(Cl)cc1)c1cncs1,0%,-3,3,50µM*,0%,6%[15.4 µM]

# Assay outcomes as filed in PubChem BioAssay.
